46 compounds from PubChem BioAssay AID588856 (National Center for Advancing Translational Sciences (NCATS), 2011) can be followed below.

The whole screen tested about 410,000 compounds, of which about 3,100 (0.76%) were called active. Many of the other results were omitted from the sample, so actives are more common in it than they were. Values without a mark were called inactive. The call rests on the fitted dose curve; in most records, active means well fitted cell-killing curve with a large enough effect; inactive means no such curve, though single readings can be large or run the other way.
Potency means the concentration at half of the fitted maximal effect.

The nature of the test: qHTS for Inhibitors of TGF-b: Cytotox Counterscreen. The settings on record: HepG2 CAGA-GFP viability, ATP luminescence, 18 h; series mostly up to 46.1 µM; activity change, negative = cytotoxicity: at the top concentration. An excerpt:
TGF-b is a main component in the TGF-b signaling pathway which plays diverse roles in cellular and development pathways. TGF-b is mediated by transcription factors called "Smads". Although the Smad-dependent pathway is the primary canonical TGF-b signaling mode, TGF-b1 can also activate alternative signaling pathways, including those involving MAPK (ERK, JNK and p38). This interaction may mediate or enhance Smad-dependent responses, or can exert Smad-independent effects. The complexity of this signaling cascade allows the TGF-b superfamily to perform unique, overlapping or redundant functions. We believe that targeting the TGF-beta pathway at the Smad-transcription factor level may eliminate the consequences of disrupting the entire pathway and offer specificity without affecting other signaling pathways. Smad3 is the primary transducer of TGF-b's signals and Smad3 regulates many functions attributed to TGF-b signaling. We hypothesize that Smad3 inhibitors will selectively eliminate Smad3-specific TGF-beta signals without undesired off-target effects. We aim to identify Smad3-small molecule antagonists using a quantitative high throughput screening (qHTS) approach.
A high-throughput assay was developed to screen the NIH Molecular Libraries Small Molecule Repository (MLSMR). This is a cell based assay, where TGF-b is tagged with GFP. This is a counterscreen that evaluates the cytotoxicity of the compounds that were screened in the primary cell-based screen (AID 588855).
MH087449NIH Chemical Genomics Center [NCGC]
NIH Molecular Libraries Probe Centers Network [MLPCN]
Assay Submitter (PI): Sushil Rane, National Institute of […]
Suspensions of trypsinized HEPG2 CAGA-GFP cells were dispensed into white, tissue culture-treated, solid 1536-well plates at 5uL/well (1000 cells/well final concentration) in DMEM medium supplemented with 1% FBS. Plates were incubated at 37 degrees C for 2 hours, after which 23 nL of compounds or DMSO were delivered to each well using a pin tool. One uL of recombinant TGF-beta in DMEM (1% FBS) was then dispensed (500 pg/mL final concentration), and plates were incubated at 37 degrees C for 18 hours. Two uL of CellTiter Glo (Promega), a luminescence-based viability reagent, was dispensed, followed by a 10 minute room temperature incubation. The plates were then measured on a PerkinElmer ViewLux plate reader for luminescence (clear filter) using a 5 second exposure. The %Activity was determined from the corrected luminescence values. Wells containing media only (no cells) were used to normalize %Activity of identified toxic compounds; media-only wells corresponded to 100%Activity (complete cell-killing), while DMSO-dosed cell controls were used to normalize 0%Activity (no toxicity).
Concentration-response curves were fitted to the signals arising from the resulting luminescence. The concentration-effect curves were then classified based on curve quality (r2), response magnitude and degree of measured activity, and compounds were subsequently categorized based on their curve class.
(Quantitative high-throughput screening tests each substance at several concentrations.)
Take `ClC/C=C/C[n+]1ccccc1Cl`: the “activity change, negative = cytotoxicity” value was -6.94%.

For the compound `CCC(C)N(c1ccc(/C=C/c2ccnc3ccccc23)cc1)C(C)CC` (stereo unspecified), the “activity change, negative = cytotoxicity” value is -3.27%.

For the compound `CSc1nc(-c2ccccc2)nc(C(Cl)Cl)n1`, the Potency was 5.01 µM (active).

On to `Cc1nc2c(c(C)nn2-c2ccccc2)c(C)c1CCC(=O)NCCc1ccc(Cl)cc1`, for which the “activity change, negative = cytotoxicity” value was 0.163%.

`COc1cccc(CNC(=O)C(=O)NCC(c2cccs2)S(=O)(=O)c2ccccc2)c1` (stereo unspecified): the “activity change, negative = cytotoxicity” value is -3.22%.

Turning to `Cc1ccc(-c2nc(SCc3ccc(Br)cc3)n3[nH]c(=O)cc3n2)cc1`, the Potency is 5.01 µM (active).

In the case of `COc1ccc(NC(=O)Cn2c(=O)n(CCC(C)C)c(=O)c3cccnc32)cc1Cl`, the “activity change, negative = cytotoxicity” value is -15.1%.

As for `CCOc1cccc(C(=O)Nc2nnc(S(=O)(=O)N(C)c3ccc(C)cc3)s2)c1`, the “activity change, negative = cytotoxicity” value was -6.76%.

In the case of `Cc1ccc2c(=O)cc(C(=O)Nc3sc4c(c3C(=O)NCc3cccnc3)CCCC4)oc2c1`, the “activity change, negative = cytotoxicity” value was -33.8%.

`COc1cccc2sc(N(CCCN(C)C)C(=O)CCS(=O)(=O)c3ccccc3)nc12`: the Potency is 3.55 µM (active).

Turning to `CCC(C)c1ccc2oc(-c3ccc(NC(=O)c4cc5ccccc5o4)cc3)nc2c1` (stereo unspecified), the “activity change, negative = cytotoxicity” value was 0.606%.

`O=C(CCSc1ccccc1)N1CCN(c2ccccc2F)CC1`: the “activity change, negative = cytotoxicity” value was -4.95%.

On to `Cc1ccc(-c2cc(C(F)(F)F)c(C#N)c(SCC(=O)Nc3ccccc3)n2)cc1`, for which the “activity change, negative = cytotoxicity” value was -57.5%.

As for `CCOc1ccc2nc(N(CCCN(C)C)C(=O)c3ccc(C(=O)c4ccccc4)cc3)sc2c1`, the Potency is 15.8 µM (active).

`O=C(NCc1ccccn1)[C@]1(C(F)(F)F)C[C@H](CCc2ccccc2)CCCO1`: the “activity change, negative = cytotoxicity” value was -0.451%.

Turning to `Cc1ccc(-c2cn3c(n2)sc2cc(C(=O)NCc4cccs4)ccc23)c(C)c1`, the “activity change, negative = cytotoxicity” value is -1.61%.

For the compound `CCC1CCCCN1S(=O)(=O)c1ccc(NC(=O)c2cc(=O)c3ccccc3o2)cc1` (stereo unspecified), the “activity change, negative = cytotoxicity” value was -20.4%.

On to `O=C(O)C1=C/C(=C/C=[N+]2c3cc(O)c(O[C@H]4OC(CO)[C@@H](O)[C@@H](O)[C@@H]4O)cc3C[C@@H]2C(=O)[O-])C[C@H](C(=O)O)N1` (stereo partly specified), for which the “activity change, negative = cytotoxicity” value is -11.6%.

With `CC(C)OCCCn1c(SCC(=O)c2ccccc2)nc2c(sc3ccccc32)c1=O`, the “activity change, negative = cytotoxicity” value was -19.4%.

As to `COc1ccc(-c2nc3cnccn3c2NC(C)(C)CC(C)(C)C)cc1O`, the “activity change, negative = cytotoxicity” value was -39.3%.

Regarding `Cc1ccc(OCCn2c(CNc3ccccc3C)nc3ccccc32)cc1`, the “activity change, negative = cytotoxicity” value is -44.5%.

Take `Cc1ccc(C)c(S(=O)(=O)c2nnn3c2nc(N2CCOCC2)c2sccc23)c1`: the Potency entry was “inactive”.

For `COCCCn1c(=O)/c(=C/c2ccccc2OC(C)C)s/c1=C(\C#N)C(=O)Nc1ccc(C(=O)O)cc1`, the Potency is 12.6 µM (active).

For `COc1cc(/C=C/c2ccc(/C=C/c3cc(OC)c(OC)c(OC)c3)cc2)cc(OC)c1OC`, the “activity change, negative = cytotoxicity” value is 0.826%.

Consider `COc1ccc(CNC(=O)c2cc3c(=O)[nH]c4ccc(C)cc4c3s2)c(OC)c1`, for which the “activity change, negative = cytotoxicity” value was -25.2%.

Turning to `CCC(C)Cn1c(O)cc2nn(-c3nc4ccccc4s3)c(=O)c-2c1C` (stereo unspecified), the Potency result was “inactive”.

For `CCOC(=O)c1c(-c2ccc(C)cc2C)csc1NC(=O)CSc1nnnn1C`, the “activity change, negative = cytotoxicity” value was -0.949%.

`COc1ccccc1C(=O)N/C(=C/c1ccco1)C(=O)Nc1ccc(C(=O)O)cc1`: the “activity change, negative = cytotoxicity” value was 11.7%.

For `COCC(C)NC(=O)COc1nncc2ccccc12` (stereo unspecified), the “activity change, negative = cytotoxicity” value was -14.5%.

For `COc1cccc(CC2(CO)CCN(Cc3cnc(-c4cccc(C)c4)nc3)CC2)c1`, the “activity change, negative = cytotoxicity” value is -45.8%.

For the compound `O=C(CN(Cc1ccccc1)C(=O)c1ccc2c(c1)OCCO2)NCc1ccc2c(c1)OCO2`, the “activity change, negative = cytotoxicity” value is 59.1%.

With `COc1ccc(CCNC(=O)c2cc(=O)c3c(C)cc(C)cc3o2)cc1OC`, the “activity change, negative = cytotoxicity” value is 7.77%.

`CCOCCn1ccc2c(OCC(=O)NCc3ccc(C)cc3)cccc2c1=O`: the “activity change, negative = cytotoxicity” value is -4%.

`CCS(=O)(=O)c1ncc(N(Cc2ccc(F)cc2)Cc2ccco2)c(C(=O)Nc2cc(C)ccc2C)n1`: the “activity change, negative = cytotoxicity” value was -1.85%.

On to `O=C(COc1ccccc1C(=O)Nc1ccccc1)Nc1cccc(F)c1`, for which the “activity change, negative = cytotoxicity” value was -3.03%.

In the case of `Cc1cccc(N2CCN(C(=O)c3cc4c(=O)[nH]c5ccccc5c4n3C)CC2)c1C`, the “activity change, negative = cytotoxicity” value was -13.2%.

With `CC(C)Cn1c(=O)c2ccccc2n2c(-c3cccc(Cl)c3)nnc12`, the “activity change, negative = cytotoxicity” value was -27.9%.

Turning to `COc1ccc(N2CCN(c3nc(-c4ccccc4F)nc4ccccc34)CC2)cc1`, the “activity change, negative = cytotoxicity” value was -3.07%.

Turning to `O=C(COC(=O)c1ccccc1OCCOc1ccccc1)Nc1cccc(Br)c1`, the “activity change, negative = cytotoxicity” value is -16.2%.

As to `CCCN(C(=O)Cn1ncc2c([nH]c3ccc(C)cc32)c1=O)c1ccccc1C`, the “activity change, negative = cytotoxicity” value was 4.59%.

As to `CC(C)(C)c1ccc(C(=O)NCC(c2ccco2)S(=O)(=O)c2ccc(F)cc2)cc1` (stereo unspecified), the “activity change, negative = cytotoxicity” value was -29.8%.

`O=C(c1ccc(CN2CCOCC2)cc1)N1CCN(c2ccccc2F)CC1`: the Potency is 3.16 µM (active).

With `O=C(Nc1ccccc1Cl)N1CCC(CN2CCCC2)CC1`, the “activity change, negative = cytotoxicity” value was -7.37%.

Take `COc1ccc(-c2nn(CC(=O)Nc3ccccc3F)c3c2cnc2ccc(F)cc23)cc1`: the “activity change, negative = cytotoxicity” value was 0.4%.

Turning to `Nc1ncnc2nnsc12`, the “activity change, negative = cytotoxicity” value was -3.62%.

Take `CCN1/C(=C\c2ccc3ccccc3[n+]2CC)Sc2cc(C)ccc21`: the Potency was 11.2 µM (active).
